Experimental data as given in ChEMBL document CHEMBL4513148, “CO-ADD screening of Stellenbosch University (South Africa) compounds”.
About 30 (0.1%) of roughly 23,000 compounds showed an effect of 50% or more. What follows is part of a selection rich in strong results, with near analogues and random picks from the rest. Measured potencies and affinities stand elsewhere.

What follows are compounds tested on Pseudomonas aeruginosa. Conditions: Concentration 32 ug.mL-1; ASSAY_TEST Inhibition of Bacterial Growth; detection method Absorption (OD600); MEDIA CAMHB; plate type 384well; NBS; CORNING #3640; time 18 hr.
Compound `CC(C)(CO)[C@@H](O)C(=O)N/C=C/C(=O)NCCc1ccccc1` has an Inhibition of 39.92%. `CC(C)(C)C(O)C(=O)NCCC(=O)NCCc1ccccc1` (stereo unspecified) showed an Inhibition of 40.95%. `CC(C)(COP(=O)(O)O)[C@@H](O)C(=O)NCCC(=O)NCCc1ccccc1` was tested, and the Inhibition was 35.19%. Work on `CC(C)(CN)C(O)C(=O)NCCC(=O)NCCc1ccccc1` (stereo unspecified) yielded an Inhibition of 51.6%. With `CC(CC(=O)NCCc1ccccc1)NC(=O)[C@H](O)C(C)(C)CO` (stereo partly specified) the Inhibition was 72.5%. In the case of `CC(C)(CO)[C@@H](O)C(=O)NCCC(=S)NCCc1ccccc1`, the Inhibition is reported as 38.53%.
